According to ChEMBL document CHEMBL1961873, “Compounds: GSK PKIS; Assays: Nanosyn kinase panel” (2012):

Key:
[1] = molecular target: T1, Mitogen-activated protein kinase 12 (Homo sapiens) (UniProt P53778); settings: at 1 µM;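 further: values are averaged p38gamma kinase inhibition readings, compounds tested at 1 µM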
T1 sequence (whole entry): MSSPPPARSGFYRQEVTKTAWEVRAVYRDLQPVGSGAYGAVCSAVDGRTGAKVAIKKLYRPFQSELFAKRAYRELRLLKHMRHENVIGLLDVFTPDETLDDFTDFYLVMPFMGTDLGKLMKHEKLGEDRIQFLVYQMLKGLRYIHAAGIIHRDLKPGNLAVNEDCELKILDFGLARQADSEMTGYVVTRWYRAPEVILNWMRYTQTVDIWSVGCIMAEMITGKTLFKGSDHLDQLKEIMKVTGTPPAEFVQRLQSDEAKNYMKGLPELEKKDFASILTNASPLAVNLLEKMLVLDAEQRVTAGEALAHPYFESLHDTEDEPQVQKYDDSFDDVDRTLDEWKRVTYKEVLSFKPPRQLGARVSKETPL

[2] = molecular target: SRSF protein kinase 1 (Homo sapiens) (UniProt Q96SB4); settings: at 0.1 µM
[3] = molecular target: SRSF protein kinase 1 (Homo sapiens) (UniProt Q96SB4); settings: at 1 µM
[4] = molecular target: Phosphatidylinositol 4,5-bisphosphate 3-kinase catalytic subunit alpha isoform (Homo sapiens) (UniProt P42336); settings: at 0.1 µM
[5] = molecular target: Phosphatidylinositol 4,5-bisphosphate 3-kinase catalytic subunit alpha isoform (Homo sapiens) (UniProt P42336); settings: at 1 µM
[6] = molecular target: T2, Phosphatidylinositol 4,5-bisphosphate 3-kinase catalytic subunit delta isoform (Homo sapiens) (UniProt O00329); settings: at 0.1 µM
T2 sequence (whole entry): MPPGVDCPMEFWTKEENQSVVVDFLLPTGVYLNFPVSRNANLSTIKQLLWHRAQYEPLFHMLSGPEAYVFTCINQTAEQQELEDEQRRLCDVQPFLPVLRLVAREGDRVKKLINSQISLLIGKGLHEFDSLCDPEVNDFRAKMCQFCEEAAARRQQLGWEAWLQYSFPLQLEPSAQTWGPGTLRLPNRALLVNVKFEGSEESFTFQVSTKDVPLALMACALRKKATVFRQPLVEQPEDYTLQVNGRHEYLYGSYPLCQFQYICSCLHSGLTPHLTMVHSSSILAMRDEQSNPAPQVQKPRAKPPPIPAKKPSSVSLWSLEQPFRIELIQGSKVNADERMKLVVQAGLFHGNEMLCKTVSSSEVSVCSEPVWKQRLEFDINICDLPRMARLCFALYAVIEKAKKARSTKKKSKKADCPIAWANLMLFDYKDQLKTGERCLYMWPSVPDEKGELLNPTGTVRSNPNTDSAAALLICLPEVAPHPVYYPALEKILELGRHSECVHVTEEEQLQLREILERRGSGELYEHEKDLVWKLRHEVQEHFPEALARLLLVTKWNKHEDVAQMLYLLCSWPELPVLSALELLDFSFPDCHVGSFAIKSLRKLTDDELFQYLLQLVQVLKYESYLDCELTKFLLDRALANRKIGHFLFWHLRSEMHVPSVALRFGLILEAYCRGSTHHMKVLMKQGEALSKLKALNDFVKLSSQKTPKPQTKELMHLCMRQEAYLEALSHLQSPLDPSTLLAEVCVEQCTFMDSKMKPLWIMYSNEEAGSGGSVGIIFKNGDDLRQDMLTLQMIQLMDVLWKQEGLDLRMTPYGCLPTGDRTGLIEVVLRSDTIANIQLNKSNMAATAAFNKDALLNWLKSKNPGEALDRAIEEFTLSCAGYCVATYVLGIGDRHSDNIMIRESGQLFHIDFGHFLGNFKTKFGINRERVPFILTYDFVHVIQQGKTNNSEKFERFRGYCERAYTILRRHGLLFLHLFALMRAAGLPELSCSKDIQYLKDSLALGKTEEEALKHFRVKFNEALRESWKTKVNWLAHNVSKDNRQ

[7] = molecular target: T2, Phosphatidylinositol 4,5-bisphosphate 3-kinase catalytic subunit delta isoform (Homo sapiens); settings: at 1 µM
[8] = molecular target: Phosphatidylinositol 4-kinase beta (Homo sapiens) (UniProt Q9UBF8); settings: at 0.1 µM
[9] = molecular target: Phosphatidylinositol 4-kinase beta (Homo sapiens) (UniProt Q9UBF8); settings: at 1 µM
[10] = molecular target: Sphingosine kinase 1 (Homo sapiens) (UniProt Q9NYA1); settings: at 0.1 µM
[11] = molecular target: Sphingosine kinase 1 (Homo sapiens) (UniProt Q9NYA1); settings: at 1 µM
[12] = molecular target: T3, Sphingosine kinase 2 (Homo sapiens) (UniProt Q9NRA0); settings: at 0.1 µM
T3 sequence (whole entry): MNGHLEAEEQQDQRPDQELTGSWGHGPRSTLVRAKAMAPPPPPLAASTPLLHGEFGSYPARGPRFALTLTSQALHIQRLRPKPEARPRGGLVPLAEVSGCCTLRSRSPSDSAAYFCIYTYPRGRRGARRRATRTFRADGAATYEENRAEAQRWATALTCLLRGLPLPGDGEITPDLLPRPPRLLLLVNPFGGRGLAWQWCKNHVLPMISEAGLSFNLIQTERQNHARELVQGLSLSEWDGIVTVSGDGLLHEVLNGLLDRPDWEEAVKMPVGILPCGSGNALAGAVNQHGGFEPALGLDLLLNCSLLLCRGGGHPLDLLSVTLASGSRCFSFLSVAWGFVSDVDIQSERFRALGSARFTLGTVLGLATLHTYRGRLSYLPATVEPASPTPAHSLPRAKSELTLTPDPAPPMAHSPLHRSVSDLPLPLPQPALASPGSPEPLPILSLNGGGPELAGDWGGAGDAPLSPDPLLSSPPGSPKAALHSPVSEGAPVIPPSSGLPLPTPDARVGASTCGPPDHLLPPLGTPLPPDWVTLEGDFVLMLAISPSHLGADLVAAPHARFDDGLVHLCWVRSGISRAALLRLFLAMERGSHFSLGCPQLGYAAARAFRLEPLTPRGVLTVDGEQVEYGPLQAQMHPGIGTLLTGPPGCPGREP

[13] = molecular target: T3, Sphingosine kinase 2 (Homo sapiens); settings: at 1 µM
[14] = molecular target: Casein kinase II subunit alpha (Homo sapiens) (UniProt P68400); settings: at 0.1 µM
[15] = molecular target: Casein kinase II subunit alpha (Homo sapiens) (UniProt P68400); settings: at 1 µM
[16] = molecular target: T4, Inhibitor of nuclear factor kappa-B kinase subunit alpha (Homo sapiens) (UniProt O15111); settings: at 0.1 µM
T4 sequence (whole entry): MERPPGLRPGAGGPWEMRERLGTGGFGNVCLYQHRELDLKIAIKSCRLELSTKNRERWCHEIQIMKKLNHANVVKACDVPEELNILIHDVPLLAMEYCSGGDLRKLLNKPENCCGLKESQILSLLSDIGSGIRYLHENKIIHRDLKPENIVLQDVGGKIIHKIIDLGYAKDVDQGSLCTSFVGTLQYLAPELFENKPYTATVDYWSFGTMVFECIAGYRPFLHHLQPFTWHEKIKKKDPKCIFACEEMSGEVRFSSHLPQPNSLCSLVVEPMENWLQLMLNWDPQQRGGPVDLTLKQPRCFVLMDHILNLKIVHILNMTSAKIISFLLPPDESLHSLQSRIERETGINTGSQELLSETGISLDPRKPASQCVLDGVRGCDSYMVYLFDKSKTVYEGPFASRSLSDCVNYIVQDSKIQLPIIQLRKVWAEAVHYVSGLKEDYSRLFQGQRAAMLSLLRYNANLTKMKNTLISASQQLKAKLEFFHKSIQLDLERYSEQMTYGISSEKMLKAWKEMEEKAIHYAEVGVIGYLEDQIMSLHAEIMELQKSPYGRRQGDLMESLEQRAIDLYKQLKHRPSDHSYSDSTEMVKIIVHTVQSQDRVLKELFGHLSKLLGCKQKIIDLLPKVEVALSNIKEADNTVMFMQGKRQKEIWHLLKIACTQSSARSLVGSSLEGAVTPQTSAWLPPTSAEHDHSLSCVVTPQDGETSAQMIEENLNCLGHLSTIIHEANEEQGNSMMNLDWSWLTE

[17] = molecular target: T4, Inhibitor of nuclear factor kappa-B kinase subunit alpha (Homo sapiens); settings: at 1 µM
[18] = molecular target: T5, Inhibitor of nuclear factor kappa-B kinase subunit beta (Homo sapiens) (UniProt O14920); settings: at 0.1 µM
T5 sequence (whole entry): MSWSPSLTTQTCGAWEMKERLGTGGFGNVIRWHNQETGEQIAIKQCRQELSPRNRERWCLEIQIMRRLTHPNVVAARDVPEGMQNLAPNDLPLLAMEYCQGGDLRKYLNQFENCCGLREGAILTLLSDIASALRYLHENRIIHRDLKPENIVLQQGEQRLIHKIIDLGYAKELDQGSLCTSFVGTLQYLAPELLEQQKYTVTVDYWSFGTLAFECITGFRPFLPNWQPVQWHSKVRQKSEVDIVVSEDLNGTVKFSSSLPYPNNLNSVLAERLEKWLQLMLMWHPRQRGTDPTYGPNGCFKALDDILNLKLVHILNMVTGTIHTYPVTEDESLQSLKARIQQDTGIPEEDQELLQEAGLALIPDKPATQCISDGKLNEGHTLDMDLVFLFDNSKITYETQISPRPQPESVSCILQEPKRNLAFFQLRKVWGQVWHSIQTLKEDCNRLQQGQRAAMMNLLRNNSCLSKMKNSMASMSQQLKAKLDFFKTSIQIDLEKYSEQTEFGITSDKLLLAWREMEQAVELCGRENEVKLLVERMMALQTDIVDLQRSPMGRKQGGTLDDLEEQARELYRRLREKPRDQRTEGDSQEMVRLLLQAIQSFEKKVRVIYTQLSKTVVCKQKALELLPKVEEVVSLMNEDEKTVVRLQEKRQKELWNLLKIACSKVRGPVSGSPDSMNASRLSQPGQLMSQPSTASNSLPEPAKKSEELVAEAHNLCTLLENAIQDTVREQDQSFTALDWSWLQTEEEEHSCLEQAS

[19] = molecular target: T5, Inhibitor of nuclear factor kappa-B kinase subunit beta (Homo sapiens); settings: at 1 µM
[20] = molecular target: T6, Inhibitor of nuclear factor kappa-B kinase subunit epsilon (Homo sapiens) (UniProt Q14164); settings: at 0.1 µM;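 further: mean inhibition of IKKε reported, from the GSK PKIS dataset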
T6 sequence (whole entry): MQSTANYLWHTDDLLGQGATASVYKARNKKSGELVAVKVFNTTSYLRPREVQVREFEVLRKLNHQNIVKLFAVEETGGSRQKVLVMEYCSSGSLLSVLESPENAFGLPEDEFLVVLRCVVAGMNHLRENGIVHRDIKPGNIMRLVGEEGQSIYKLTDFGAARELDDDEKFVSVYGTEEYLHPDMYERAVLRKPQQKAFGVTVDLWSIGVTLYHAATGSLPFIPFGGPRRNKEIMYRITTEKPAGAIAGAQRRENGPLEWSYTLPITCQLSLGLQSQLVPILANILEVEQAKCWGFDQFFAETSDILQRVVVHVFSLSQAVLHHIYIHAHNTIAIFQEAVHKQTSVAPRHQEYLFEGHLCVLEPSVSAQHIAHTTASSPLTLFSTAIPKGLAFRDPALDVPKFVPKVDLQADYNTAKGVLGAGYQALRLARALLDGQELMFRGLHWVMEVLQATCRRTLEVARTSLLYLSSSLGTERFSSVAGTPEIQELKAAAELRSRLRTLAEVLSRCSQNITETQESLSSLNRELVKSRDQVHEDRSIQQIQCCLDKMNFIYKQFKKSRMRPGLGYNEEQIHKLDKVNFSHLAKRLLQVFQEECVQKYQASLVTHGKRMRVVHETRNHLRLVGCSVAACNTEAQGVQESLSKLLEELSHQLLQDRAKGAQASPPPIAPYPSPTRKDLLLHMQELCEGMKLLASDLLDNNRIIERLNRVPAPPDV

Sequence of Sphingosine kinase 1 (Homo sapiens) (Q9NYA1 whole entry): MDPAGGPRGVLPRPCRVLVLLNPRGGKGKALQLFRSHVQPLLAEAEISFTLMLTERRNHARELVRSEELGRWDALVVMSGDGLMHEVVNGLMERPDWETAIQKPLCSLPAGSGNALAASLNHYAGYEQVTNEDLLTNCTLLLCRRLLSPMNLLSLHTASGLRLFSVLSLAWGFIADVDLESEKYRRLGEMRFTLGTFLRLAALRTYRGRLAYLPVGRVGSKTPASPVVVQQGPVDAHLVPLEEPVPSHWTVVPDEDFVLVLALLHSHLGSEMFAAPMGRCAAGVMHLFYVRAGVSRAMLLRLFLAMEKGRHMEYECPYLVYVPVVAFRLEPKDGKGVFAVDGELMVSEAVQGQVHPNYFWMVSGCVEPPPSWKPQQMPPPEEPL
Sequence of SRSF protein kinase 1 (Homo sapiens) (Q96SB4 whole entry, canonical isoform): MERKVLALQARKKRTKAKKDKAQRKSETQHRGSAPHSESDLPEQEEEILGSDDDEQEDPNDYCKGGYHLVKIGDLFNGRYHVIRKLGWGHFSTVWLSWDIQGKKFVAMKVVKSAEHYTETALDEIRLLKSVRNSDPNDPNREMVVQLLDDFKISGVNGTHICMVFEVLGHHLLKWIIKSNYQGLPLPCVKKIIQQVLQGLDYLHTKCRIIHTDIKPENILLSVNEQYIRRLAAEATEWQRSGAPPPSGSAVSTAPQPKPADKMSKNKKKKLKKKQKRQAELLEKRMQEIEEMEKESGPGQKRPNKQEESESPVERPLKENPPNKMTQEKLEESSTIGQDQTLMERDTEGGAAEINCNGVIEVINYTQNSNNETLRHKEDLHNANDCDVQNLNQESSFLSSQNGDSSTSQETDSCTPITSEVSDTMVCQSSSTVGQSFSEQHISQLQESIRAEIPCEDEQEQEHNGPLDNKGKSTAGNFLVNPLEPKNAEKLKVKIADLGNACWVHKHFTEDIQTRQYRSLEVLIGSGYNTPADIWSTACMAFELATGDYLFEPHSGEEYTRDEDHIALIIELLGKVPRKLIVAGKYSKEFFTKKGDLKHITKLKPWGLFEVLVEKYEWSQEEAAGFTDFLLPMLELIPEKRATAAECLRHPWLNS
Sequence of Casein kinase II subunit alpha (Homo sapiens) (P68400 whole entry, looked up): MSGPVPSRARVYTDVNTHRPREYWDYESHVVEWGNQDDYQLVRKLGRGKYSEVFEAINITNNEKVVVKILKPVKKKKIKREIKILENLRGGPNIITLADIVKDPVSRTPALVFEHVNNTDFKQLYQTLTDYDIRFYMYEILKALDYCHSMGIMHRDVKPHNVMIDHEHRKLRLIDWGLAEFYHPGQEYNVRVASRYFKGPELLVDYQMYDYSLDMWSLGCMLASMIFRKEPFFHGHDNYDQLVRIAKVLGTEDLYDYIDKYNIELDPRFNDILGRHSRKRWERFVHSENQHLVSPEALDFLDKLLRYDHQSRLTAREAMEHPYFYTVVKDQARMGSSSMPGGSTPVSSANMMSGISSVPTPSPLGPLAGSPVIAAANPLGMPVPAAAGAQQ
Sequence of Phosphatidylinositol 4-kinase beta (Homo sapiens) (Q9UBF8 2-816 limits assumed): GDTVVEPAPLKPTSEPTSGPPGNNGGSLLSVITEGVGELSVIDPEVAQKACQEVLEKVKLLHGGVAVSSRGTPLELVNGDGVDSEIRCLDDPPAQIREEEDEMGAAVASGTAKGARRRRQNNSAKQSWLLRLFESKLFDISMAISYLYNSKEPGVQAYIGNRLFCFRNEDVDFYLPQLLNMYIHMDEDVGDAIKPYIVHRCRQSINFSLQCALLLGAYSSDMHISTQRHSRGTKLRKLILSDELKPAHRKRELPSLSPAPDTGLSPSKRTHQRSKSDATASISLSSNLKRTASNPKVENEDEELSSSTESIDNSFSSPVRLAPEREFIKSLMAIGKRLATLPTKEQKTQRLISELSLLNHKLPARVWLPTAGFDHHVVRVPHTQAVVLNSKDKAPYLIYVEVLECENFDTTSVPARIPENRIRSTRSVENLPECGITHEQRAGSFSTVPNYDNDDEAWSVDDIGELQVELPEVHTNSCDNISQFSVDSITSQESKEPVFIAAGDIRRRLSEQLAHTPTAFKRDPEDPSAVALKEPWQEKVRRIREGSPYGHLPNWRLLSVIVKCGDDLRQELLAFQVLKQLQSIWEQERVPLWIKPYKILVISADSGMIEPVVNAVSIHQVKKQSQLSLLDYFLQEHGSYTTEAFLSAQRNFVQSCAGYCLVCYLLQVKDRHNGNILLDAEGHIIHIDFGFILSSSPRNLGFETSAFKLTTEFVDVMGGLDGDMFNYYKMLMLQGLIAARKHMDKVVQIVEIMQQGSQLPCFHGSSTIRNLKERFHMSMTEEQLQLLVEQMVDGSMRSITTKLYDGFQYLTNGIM
Sequence of Phosphatidylinositol 4,5-bisphosphate 3-kinase catalytic subunit alpha isoform (Homo sapiens) (P42336 whole entry, canonical isoform): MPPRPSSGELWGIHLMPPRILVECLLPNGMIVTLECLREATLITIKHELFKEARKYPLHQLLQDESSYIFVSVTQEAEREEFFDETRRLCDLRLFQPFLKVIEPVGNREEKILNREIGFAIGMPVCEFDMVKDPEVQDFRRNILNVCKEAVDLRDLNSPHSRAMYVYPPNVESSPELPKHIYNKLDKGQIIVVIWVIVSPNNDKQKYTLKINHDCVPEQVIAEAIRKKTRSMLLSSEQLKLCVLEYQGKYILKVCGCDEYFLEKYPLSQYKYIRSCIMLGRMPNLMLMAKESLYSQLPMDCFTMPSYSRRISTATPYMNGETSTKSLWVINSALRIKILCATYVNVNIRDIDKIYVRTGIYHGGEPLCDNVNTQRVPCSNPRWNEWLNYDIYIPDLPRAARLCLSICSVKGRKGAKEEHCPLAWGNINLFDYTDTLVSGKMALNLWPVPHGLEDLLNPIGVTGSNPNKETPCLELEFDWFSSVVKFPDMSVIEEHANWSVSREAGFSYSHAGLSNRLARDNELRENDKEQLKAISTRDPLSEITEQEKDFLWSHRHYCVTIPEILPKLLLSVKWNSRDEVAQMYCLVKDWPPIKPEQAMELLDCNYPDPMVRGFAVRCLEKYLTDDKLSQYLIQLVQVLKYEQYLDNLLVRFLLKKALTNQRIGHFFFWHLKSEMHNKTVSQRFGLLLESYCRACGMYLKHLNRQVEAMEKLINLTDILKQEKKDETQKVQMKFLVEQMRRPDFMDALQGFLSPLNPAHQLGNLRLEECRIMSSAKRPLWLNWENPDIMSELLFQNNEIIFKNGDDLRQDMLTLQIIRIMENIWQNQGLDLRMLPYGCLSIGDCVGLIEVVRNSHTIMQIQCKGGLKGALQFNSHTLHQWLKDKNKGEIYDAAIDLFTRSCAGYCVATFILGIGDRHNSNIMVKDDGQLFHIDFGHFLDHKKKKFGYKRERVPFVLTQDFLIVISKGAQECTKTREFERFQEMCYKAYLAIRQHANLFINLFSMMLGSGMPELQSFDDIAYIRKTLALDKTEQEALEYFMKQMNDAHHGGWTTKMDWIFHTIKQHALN

SMILES	inhibition [1]	inhibition [2]	inhibition [3]	inhibition [4]	inhibition [5]	inhibition [6]	inhibition [7]	inhibition [8]	inhibition [9]	inhibition [10]	inhibition [11]	inhibition [12]	inhibition [13]	inhibition [14]	inhibition [15]	inhibition [16]	inhibition [17]	inhibition [18]	inhibition [19]	inhibition [20]
NS(=O)(=O)c1ccc(N/C=C2\C(=O)Nc3ccc4ncsc4c32)cc1	5.04%	-3.49%	-2.8%	4.87%	7.04%	2.72%	12.7%	-2.13%	1.22%	0.04%	0.02%	-1.02%	-0.93%	7.56%	28%	2.29%	14.3%	8.87%	13.1%	13.3%
Cc1cc(-c2ccco2)cc(C)c1/C=C/c1cncc(-c2nn[nH]n2)c1	1.3%	-0.96%	-1.7%	-0.22%	6.64%	0.16%	-1.23%	-1.26%	9.03%	0.73%	-1.08%	-0.36%	1.61%	1.49%	3.8%	-1.31%	2.26%	3.61%	2.75%	4.22%
CCn1c(-c2nonc2N)nc2c(C#CC(C)(C)O)ncc(OC[C@@H]3CCCN3)c21	0.35%	-1.57%	-2.53%	-0.15%	0.24%	0.06%	0.22%	0.05%	1.54%	-0.8%	1.85%	1.65%	0%	13.9%	-1.67%	7.49%	-0.05%	4.75%	4.4%	89.6%
COc1cc2c(cc1Nc1nc(Nc3ccsc3C(N)=O)c3cc[nH]c3n1)N(C(=O)CN(C)C)CCC2	3.18%	-1.65%	-0.66%	-0.16%	-1%	0.01%	-0.22%	-1.18%	-3.17%	1.85%	0.45%	4.92%	-0.26%	8.25%	37.7%	-7.1%	-1.3%	2.95%	-1.2%	-5.2%
CCn1c(-c2nonc2N)nc2c(C#CC(C)(C)O)ncc(OCC3CCNCC3)c21	1.7%	-0.7%	1.81%	1.65%	19.5%	-0.08%	-0.9%	4.18%	-3.56%	0%	0.24%	1.73%	-2.73%	4.56%	12.8%	7.05%	7.37%	4.88%	4.77%	90.3%
COc1cccc(-n2ncc3c(N/N=C/c4ccncc4)ncnc32)c1	14.1%	-1.14%	4.65%	3.22%	7.14%	2.66%	10%	-3.14%	1.7%	-0.71%	-2.79%	-0.91%	-0.32%	18.2%	59.7%	1.55%	1.71%	4.82%	4.07%	5.23%
Nc1nonc1-c1nc2cnccc2n1C1CCCCC1	0.39%	1%	-0.52%	-2.06%	-3.54%	-1.65%	0.74%	4.2%	-2.26%	0%	0.54%	1.2%	0.21%	-0.44%	4.16%	-6.64%	-2.66%	-2.5%	-5.78%	-0.73%
